Experimental data reported in PubChem BioAssay AID493191 (Broad Institute, 2011).
The campaign covered roughly 1,300 compounds. About 330 (25%) were called active. The rule behind the calls is not given here. Only a sample is shown. Measured potencies and affinities stand elsewhere.

experiment: growth inhibition of MALME3 cells – cell-based, CellTiter-Glo, cherry-picked, orthogonal assay for MITF inhibitor project, dose response (AID 493191); conditions: MALME3 melanoma viability, CellTiter-Glo luminescence, 24 h; series mostly up to 35 µM

Structure (SMILES) | outcome
Cc1cc(C(=O)O/N=C(\N)c2ccncc2)ccc1[N+](=O)[O-] | inactive
Cc1c(NC(=O)C(C)OC(=O)c2ccc([N+](=O)[O-])s2)c(=O)n(-c2ccccc2)n1C (configuration not stated) | inactive
CCCCOc1ccc(-c2ncc([N+](=O)[O-])cn2)cc1 | inactive
CC(C)(C)N=Cc1cc(-c2ccccc2)sc1O | inactive
O=C(N/N=C/c1ccc([N+](=O)[O-])o1)c1sc2ccccc2c1Cl | inactive
C(#Cc1ccccc1)C[N+]1(CC#Cc2cccc3ccccc23)CCCC1 | inactive
CSCCNC(=O)c1ccc2nc(Cc3ccccc3F)oc2c1 | inactive
O=C(CSC(=S)N1CCCCC1)c1c(F)cccc1F | inactive
CN(Cc1ccccc1)C1=CC(=[N+]2CCCCC2)CC(C)(C)C1 | inactive
CCOc1cccc(C(=O)NC2=NCCS2)c1 | inactive
CCOC(=O)N1CCC(NC(=O)C2CCCN(Cc3nc(-c4cccc(C)c4)oc3C)C2)CC1 (configuration not stated) | inactive
[2H]C(CCOS(N)(=O)=O)c1ccc(C(C)(C)C)cc1 (configuration not stated) | inactive
N/C(=N\OC(=O)c1ccc([N+](=O)[O-])cc1)c1ccc(Br)cc1 | inactive
COc1cc(/C=C/C(=O)N2CCC=CC2=O)cc(OC)c1OC | inactive
c1ccc(C[n+]2cccc3c4ccccc4ccc32)cc1 | inactive
CCCCN(CC)CCCNC(=O)c1cc2c(=O)n(CC)c3ccccc3c2s1 | inactive
CC1(C)CC(=O)C=C(NC2=CC3OC(c4ccccc4)OCC3OC2=O)C1 (configuration not stated) | inactive
C(=N\Nc1cc(N2CCCCC2)ncn1)/c1ccco1 | inactive
Clc1ccc(-c2nc(-c3ccncc3)no2)c(Cl)c1 | inactive
O=C(Cc1cccs1)NCc1ccc(Cl)cc1Cl | inactive
CC(C)n1cc(/C=C/c2cc[n+](C)cc2)c2ccccc21 | inactive
O=C(Nc1nc(-c2ccccn2)cs1)c1ccc(F)c(S(=O)(=O)N2CCOCC2)c1 | inactive
Cc1ccc(-c2cn3cc(C)ccc3n2)cc1 | inactive
O=C(CSc1ccccn1)c1ccc2c(c1)OCO2 | inactive

Structure (SMILES) | outcome
COc1cccc(NC(=O)c2cc3c(=O)n4ccccc4nc3n(CC(C)C)c2=N)c1 | inactive
CCOC(=O)N1C(=O)[C@](CC)(c2ccccc2)N1C(=O)OCC | inactive
CCOC(=O)c1cn2nc(Oc3ccccc3)ccc2n1 | inactive
C/C(=N\Nc1cc(N2CCOCC2)ncn1)c1ccccc1 | inactive
CC1(C)Cc2c(sc(NC(=O)Nc3ccccc3)c2C(N)=O)CO1 | inactive
Cc1ccc(C)c(S(=O)(=O)N2CCN(Cc3ccc(O)c4ncccc34)CC2)c1 | inactive
O=S(=O)(c1ccc(Cl)cc1)N1CCN(Cc2ccc(O)c3ncccc23)CC1 | inactive
CN(C)CCNC(=O)COc1ccc(C23CC4CC(CC(C4)C2)C3)cc1 | inactive
CN(C)c1ccc(/C=C2\SC(=O)N(CCc3nnc(N)s3)C2=O)cc1 | inactive
Cc1[nH]n(-c2ccccc2)c(=O)c1N=Nc1cccc(C(=O)O)c1 | inactive
C/C(=C\c1ccccc1)C(=O)Nc1ccc(Cl)cn1 | inactive
O=[N+]([O-])c1cc(CN2CCN(c3ccccc3)CC2)c(O)c2ncccc12 | inactive
O=[N+]([O-])c1ccccc1OCCCOc1cccc2cccnc12 | inactive
Cc1ccc(-c2cn(-c3ccc(SC(F)F)cc3)c3[n+]2CCC3)cc1 | inactive
Cc1ccc(NC(=O)c2ccc(OCC3CCCO3)cc2)c(C)c1 (configuration not stated) | inactive
C#CC(=O)N(c1ccc(OC)cc1OC)C(C(=O)NC1CCCC1)c1cccs1 (configuration not stated) | inactive
COc1ccc(N(CC(=O)NCC2CCCO2)S(=O)(=O)c2ccccc2)cc1OC (configuration not stated) | inactive
C#CC(=O)N(c1ccc(OC)c(OC)c1)C(C(=O)NC1CCCC1)c1cccs1 (configuration not stated) | inactive
CN(C)/C=N/c1ncc(C(=O)c2ccccc2)s1 | inactive
Cc1ccc2nc(Cc3ccc(N)cc3)oc2c1 | inactive
CCc1nc2oc3ccccc3c(=O)c2cc1C(=O)OC | inactive
COc1ccc(N(C(=O)CCl)C(C(=O)NC2CCCCC2)c2cccnc2)cc1 (configuration not stated) | inactive
COc1ccc(C(C(=O)NC2CCCCC2)N(C(=O)CCl)c2ccc(OC)cc2)cc1 (configuration not stated) | inactive
COCCN(C(=O)CCl)C(C(=O)NC1CCCCC1)c1ccccc1C (configuration not stated) | inactive

Structure (SMILES) | outcome
Cc1cc(NC(=O)c2ccc(Cl)cc2Cl)no1 | inactive
COCn1c(COc2ccccc2)nc2ccccc21 | inactive
COc1ccc(Br)cc1/C=C/C(=O)c1ccc(NC(C)=O)cc1 | inactive
O=C(N/N=C/c1ccccc1Cl)c1n[nH]c2c1CCCC2 | inactive
Nc1c(N(CCC2=CCCCC2)C(=O)COc2ccc([N+](=O)[O-])cc2)c(=O)[nH]c(=O)n1Cc1ccccc1 | inactive
Nc1ccc(Oc2cccc(Oc3ccc(N)cc3)c2)cc1 | inactive
O=[N+]([O-])c1ccc(Sc2cc[n+]([O-])c3ccccc23)c([N+](=O)[O-])c1 | inactive
Cc1ccc(O)c(NC(=O)c2ccc3c(c2)C(=O)N(CC(C)C)C3=O)c1 | inactive
O=C(Nc1ccc2c(c1)OCCO2)c1cccc(Cl)c1Cl | inactive
O=C(Nc1ccc2nc3n(c(=O)c2c1)CCCC3)c1cc([N+](=O)[O-])ccc1F | inactive
CC(C)CN=C(NS(=O)(=O)c1ccccc1)C(Cl)(Cl)Cl | inactive
CC(=O)c1c(C)[nH]c(C(=O)Nc2ccc(C)c(C)c2)c1C | inactive
Cc1ccc(C(=O)Nc2nc3ccc(Cl)cc3s2)o1 | inactive
Cc1cc(C(F)(F)F)c2c(N)c(C(=O)Nc3cc(C)on3)sc2n1 | inactive
O=C(Nc1nc2ccccc2s1)c1ccccc1[N+](=O)[O-] | inactive
CN(c1ccc2nc3ccccc3c(=O)n2n1)C1CCCCC1 | inactive
CCOc1ccccc1-c1nc(-c2ccc(C)nc2OC)no1 | inactive
CC(=O)Nc1nc(C)c(-c2csc(Nc3cccc(C(C)=O)c3)n2)s1 | inactive
COc1ccccc1-c1nc(-c2ccc(C)nc2OC)no1 | inactive
CS(=O)(=O)c1nc(-c2ccc(F)cc2)cc(C(F)(F)F)n1 | inactive
CCOC(=O)c1cnc2c(ccc3ccccc32)c1N | inactive
O=C(N/N=C\c1cc(Br)ccc1O)c1ccc(S(=O)(=O)N2CCCCC2)cc1 | inactive
O=C(Nc1ccc(S(=O)(=O)N2CCCCCC2)cc1)c1[nH]ncc1[N+](=O)[O-] | inactive
O=C(Nc1ccc(Cl)c(S(=O)(=O)N2CCOCC2)c1)c1ccc(OCC2CCCO2)cc1 (configuration not stated) | inactive

Structure (SMILES) | outcome
O=C(Nc1cccc(Cl)c1)Nc1cc(S(=O)(=O)N2CCCCC2)ccc1Cl | inactive
Cc1ccc(NC(=O)c2ccc([N+](=O)[O-])s2)cc1S(=O)(=O)N1CCOCC1 | inactive
O=C1CN(c2ccccc2)C(=S)N1C(=O)c1ccc(Br)cc1 | inactive
COc1ccc(NC(=O)c2cc(F)cc(F)c2)cc1Cl | inactive
CN(C)c1ccc(NC(=O)Nc2ccc3c(c2)nnn3C)cc1 | inactive
O=[N+]([O-])/C=C\c1ccc(N2CCOCC2)cc1 | inactive
COc1ccc(C(NC(C)=O)c2ccc3cccnc3c2O)c(OC)c1 (configuration not stated) | inactive
CCOC(=O)c1ccc2nc(C)c(CCC(C)=O)c(Cl)c2c1 | inactive
COc1ccc(C(=O)Nc2ccc(C)cn2)c(OC)c1 | inactive
CC(C)N1C(=O)S/C(=C\c2ccc(-c3ccc(Cl)c(C(=O)O)c3)o2)C1=O | inactive
COC(=O)c1ccc(COc2ccc3c(c2)CCC3)o1 | inactive
CN=c1scc(-c2ccccc2F)n1/N=C/c1ccc[nH]1 | inactive
O=C(/C=C/c1ccc2c(c1)OCO2)N1CCCCC1 | inactive
CCCC(=O)NC(c1ccc(OC)c(OC)c1)c1cc(Cl)c2cccnc2c1O (configuration not stated) | inactive
CCC(=O)NC(c1ccccc1OC)c1ccc2cccnc2c1O (configuration not stated) | inactive
COc1cnc(-c2ccccn2)nc1NC(C)C | inactive
COc1ccc(C(=O)C(CN2CCCC2)c2ccccc2)cc1 (configuration not stated) | inactive
COc1ccc(C(=O)C(CN2CCOCC2)c2ccccc2)cc1 (configuration not stated) | inactive
CCNC(=O)CC1C(=O)N(c2ccc(F)cc2)C(=O)N1CCc1ccc(OC)cc1 (configuration not stated) | inactive
COc1ccc(C(=O)CCNc2ccc(F)cc2)cc1 | inactive
c1ccc(-n2ncc3c(NCc4cccs4)ncnc32)cc1 | inactive
CC(C)(C)c1ccc(C(=O)Nc2sc3c(c2C(=O)O)CCC3)cc1 | inactive
Cc1cc(C)c2c(N)c(C(=O)Nc3ncc(C)s3)sc2n1 | inactive
O=C(CC(=O)c1ccccc1)Nc1ccccc1 | inactive

Structure (SMILES) | outcome
O=C(CNC(=O)c1ccc(Br)cc1)c1ccccc1 | inactive
C/C(=N/N=C(/C)c1cccs1)c1cccs1 | inactive
CCC[n+]1c(C)sc2c3c(ccc21)CCCC3 | inactive
Cc1nc2cc(NC(=O)Nc3cccc([N+](=O)[O-])c3)ccc2n1C | inactive
Cn1cc([N+](=O)[O-])c(C(=O)Nc2cc(Oc3ccccc3)cc([N+](=O)[O-])c2)n1 | inactive
Cc1cc(C)c2c(N)c(C(=O)N/N=C/c3cccnc3)sc2n1 | inactive
O=C(O)C1CCN(C(=O)OCc2ccccc2)CC1 | inactive
O=C(/C=C/c1ccccc1)Nc1cccc(C(=O)O)c1 | inactive
Cc1ccc(NC(=O)/C=C/c2ccc([N+](=O)[O-])s2)c(C)c1 | inactive
O=C(/C=C/c1ccc([N+](=O)[O-])s1)N1CCCC1 | inactive
CC1CC(C)CN(C(=O)/C=C/c2ccc([N+](=O)[O-])s2)C1 (configuration not stated) | inactive
CC(C)N=c1c([N+](=O)[O-])nn(C)n1O | inactive
OCC1OC(n2cnc3c(NCc4ccco4)ncnc32)C(O)C1O (configuration not stated) | inactive
CC(Oc1ccc(F)cc1)C(=O)Nc1nc(-c2ccccn2)cs1 (configuration not stated) | inactive
CCC(=O)NCCc1nc2cc(NC(=O)c3cccc([N+](=O)[O-])c3)ccc2n1C | inactive
O=C(Nc1ccc(F)c(Cl)c1)c1ccc2c(c1)OCO2 | inactive
Cc1cc(C)n(-c2ccc(C(=O)Nc3ccc(C)c(S(=O)(=O)N4CCOCC4)c3)cc2)n1 | inactive
CCN1CCc2c(sc(NC(=O)c3ccc(S(=O)(=O)N4CCCCCC4)cc3)c2C(=O)NC)C1 | inactive
O=C(N/N=C\c1cc(Cl)ccc1O)c1ccc(S(=O)(=O)N2CCCCC2)cc1 | inactive
O=C(Cn1cnc2ccccc2c1=O)Nc1ccc2c(c1)OCCO2 | inactive
COc1ccc(NS(=O)(=O)c2cc(NC(=O)CNC(=O)c3cccc(OC)c3)ccc2C)cc1 | inactive
